Measurements reported in ChEMBL document CHEMBL1201862, “PubChem BioAssay data set” (2004).
In all, about 58,000 […] went through this assay and about 3,400 (5.9%) were called active. Rule as the data show it: active = GI50 up to about 1.1 µM and inactive = higher. The list is a sample of the results. Entries with a potency or affinity are not part of this list.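 All cell lines were grown in 96-well plates and treated with compound for 48 hours. GI50 = concentration required for 50% inhibition of growth.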

These substances were tested on A549 (assay: NCI tumour cell line growth inhibition, 48 h).

Row | Substance | GI50
1 | [Bis(aminomethyl)ethylmethylsilane]tetrachloroplatinum(IV), CHEMBL2146192 | 2.57 µM
2 | [Bis(aminomethyl)tetramethylenesilane]dichloropaltinum(II), CHEMBL2146205 | 27 µM
3 | mu-(1,7-nanodiamine-N,N')bis-(cis-aminedichloroplatimum (II)), CHEMBL2146215 | 38.7 µM
4 | [Bis(aminomethyl)dimethylsilane]tetrachloroplatinum(IV), CHEMBL2146190 | 4.91 µM
5 | [Bis(aminomethyl)diethylsilane]tetrachloroplatinum(IV), CHEMBL2146203 | 6.84 µM
6 | CISPLATIN, CHEMBL11359 | 3.08 µM
7 | [Bis(aminomethyl)dimethylsilane]dichloroplatinum (II), CHEMBL2146201 | 17.4 µM
8 | cis-Bis[[(trimethylsilyl)methyl]amino]tetrachloroplatinum(IV), CHEMBL2146191 | 15.6 µM
9 | [Bis(aminomethyl)tetramethylenesilane]tetrachloropaltinum(IV), CHEMBL2146189 | 8.34 µM
10 | [Bis(aminomethyl)pentamethylenesilane]dichloropaltinum(II), CHEMBL2146202 | 2.08 µM
11 | [Bis(aminomethyl)pentamethylenesilane]tetrachloropaltinum(IV), CHEMBL2146204 | 2.02 µM
